Measured values: PubChem BioAssay AID1159580 (chemical genetic matrix, 2015)
“And” between values parts separate entries of the source, which are not always exact repeats. Equal entries are not always repeated. Out of some 5,500 compounds screened, about 2,000 (36%) were called active. Inconclusive results (about 18%) are left out. No stated cut-off is given here; in the data, active means normalized growth mostly below about 0.91 (no sharp cut-off); inconclusive means no clear call, values can overlap the other calls; inactive means mostly above about 0.92. Some of the results follow.

Assay: chemical genetic growth profiling, strain panel (AID 1159580);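 further: tested at 20 µM; growth read once vehicle control cultures reached saturation at 30 °C; 1 = growth at the plate median or of vehicle wells; lower values mean less growth of the strain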
Details: S. cerevisiae deletion strains, growth OD

Measured: normalized growth

Cc1occc(=O)c1O
inactive: locus YAL021C, strain ccr4, active compounds read low 0.964 | locus YAL026C, strain drs2, active compounds read low 0.972 | locus YAL030W, strain snc1, active compounds read low 0.949 | locus YBL061C, strain skt5, active compounds read low 0.969 | locus YBR009C, strain hhf1, active compounds read low 0.984 | locus YBR021W, strain FUR4, active compounds read low 1 | locus YBR023C, strain chs3, active compounds read low 0.976 | locus YBR171W, strain sec66, active compounds read low 0.975 | locus YBR229C, strain ROT2, active compounds read low 1 | locus YBR231C, strain swc5, active compounds read low 0.964 | locus YBR279W, strain paf1, active compounds read low 0.944 | locus YCL011C, strain gbp2, active compounds read low 0.956 | locus YCL016C, strain dcc1, active compounds read low 0.978 | locus YCL029C, strain bik1, active compounds read low 1.02 | locus YCL061C, strain MRC1, active compounds read low 0.987 | locus YCL069W, strain vba3, active compounds read low 0.978 | locus YCR088W, strain abp1, active compounds read low 0.965 | locus YDL005C, strain med2, active compounds read low 0.967 | locus YDL035C, strain GPR1, active compounds read low 1.01 | locus YDL040C, strain nat1, active compounds read low 0.971 | locus YDL074C, strain BRE1, active compounds read low 1.01 | locus YDL101C, strain DUN1, active compounds read low 1.01 | locus YDL185W, strain tfp1, active compounds read low 1.01 | locus YDL192W, strain arf1, active compounds read low 1.02 | locus YDR001C, strain nth1, active compounds read low 0.953 | locus YDR069C, strain doa4, active compounds read low 1 | locus YDR101C, strain arx1, active compounds read low 0.991 | locus YDR137W, strain rgp1, active compounds read low 0.945 | locus YDR159W, strain sac3, active compounds read low 0.971 | locus YDR162C, strain NBP2, active compounds read low 1.02 | locus YDR195W, strain ref2 0.953 | locus YDR297W, strain sur2, active compounds read low 0.971 | locus YDR318W, strain mcm21, active compounds read low 1.02 | locus YDR334W, strain swr1, active compounds read low 0.929 | locus YDR335W, strain msn5, active compounds read low 0.964 | locus YDR388W, active compounds read low 1.01 | locus YDR392W, strain spt3, active compounds read low 0.917 | locus YDR502C, strain sam2, active compounds read low 0.999 | locus YEL003W, strain gim4, active compounds read low 0.956 | locus YEL037C, strain rad23, active compounds read low 0.961 | locus YEL061C, strain CIN8 (second series), active compounds read low 0.953 | locus YEL061C, strain CIN8, active compounds read low 1 | locus YER015W, strain faa2, active compounds read low 0.964 | locus YER016W, strain bim1, active compounds read low 0.958 | locus YER110C, active compounds read low 1.01 | locus YER111C, strain swi4, active compounds read low 0.966 | locus YER155C, strain BEM2 (second series), active compounds read low 0.97 | locus YER155C, strain BEM2, active compounds read low 0.993 | locus YER167W, strain BCK2, active compounds read low 0.995 | locus YFR010W, strain ubp6, active compounds read low 0.96 | locus YGL078C, strain dbp3, active compounds read low 1.03 | locus YGL086W, strain mad1, active compounds read low 0.982 | locus YGL167C, strain pmr1, active compounds read low 0.961 | locus YGL173C, strain kem1, active compounds read low 0.957 | locus YGL227W, strain vid30, active compounds read low 0.966 | locus YGL240W, strain doc1, active compounds read low 0.971 | locus YGL248W, strain PDE1, active compounds read low 1.01 | locus YGL253W, strain hxk2, active compounds read low 0.974 | locus YGR135W, strain pre9, active compounds read low 1.03 | locus YGR252W, strain gcn5, active compounds read low 1.08 | locus YHR013C, strain ard1, active compounds read low 0.947 | locus YHR027C, strain rpn1, active compounds read low 0.979 | locus YHR030C, strain SLT2, active compounds read low 1.01 and 1.04 | locus YHR079C, strain IRE1 (second series), active compounds read low 1.01 | locus YHR079C, strain IRE1, active compounds read low 1.03 | locus YHR094C, strain hxt1, active compounds read low 1.01 | locus YHR129C, strain ARP1, active compounds read low 1.01 | locus YHR142W, strain chs7, active compounds read low 0.919 | locus YHR200W, strain rpn10, active compounds read low 1.01 | locus YIL066C, strain RNR3, active compounds read low 1.01 | locus YIL073C, strain SPO22, active compounds read low 1.06 | locus YIL125W, strain kgd1, active compounds read low 1.02 | locus YIR030C, strain dcg1, active compounds read low 1 | locus YJL092W, strain hpr5, active compounds read low 0.976 | locus YJL095W, strain BCK1 (second series), active compounds read low 0.962 | locus YJL095W, strain BCK1, active compounds read low 1.01 and 1.02 | locus YJL115W, strain asf1, active compounds read low 0.95 | locus YJL129C, strain trk1, active compounds read low 0.95 | locus YJL134W, strain LCB3, active compounds read low 1.01 | locus YJL154C, strain vps35, active compounds read low 0.953 | locus YJL164C, strain tpk1, active compounds read low 0.969 | locus YJL166W, strain qcr8, active compounds read low 0.953 | locus YJL168C, strain set2, active compounds read low 0.999 | locus YJL187C, strain SWE1 (second series), active compounds read low 1.01 | locus YJL187C, strain SWE1, active compounds read low 0.977 | locus YJR043C, strain POL32, active compounds read low 1.01 | locus YJR066W, strain TOR1, active compounds read low 0.991
